Test results published in ChEMBL document CHEMBL1157539, “Thousands of chemical starting points for antimalarial lead identification” (Nature, 2010).

Each compound was assayed on Plasmodium falciparum (assay: GSK_TCMDC: Inhibition of Plasmodium falciparum Dd2 in whole red blood cells, using parasite LDH activity as an index of growth. Test compounds present at 2uM).
Assay type: functional
Work on `O=C(Nc1ccc(Cl)cc1)c1ccc(CN2CCCN(Cc3ccccc3)CC2)cc1.O=C(O)C(F)(F)F` yielded an Inhibition of 2%. `CC(Cc1ccc(CNC(=O)c2ccc(CC(C)NCCc3cccc(Cl)c3)cc2)cc1)NCCc1cccc(Cl)c1` (stereo not drawn) gave an Inhibition of 66%. Compound `CS(=O)(=O)O.NC1=NC(CCc2ccccc2)N(c2ccccc2)C(N)=N1` (stereo not drawn) has an Inhibition of 15%. `Cc1ccc(Nc2nc(N)c3ccccc3n2)cc1.Cl` was tested, and the Inhibition was 12%. In the case of `COc1ccc2ncc(F)c(CCN3CCC(NCc4cc(C)c5c(c4)OCCO5)CC3)c2n1.Cl`, the Inhibition is reported as 67%. `CCc1cn(C)c2c(N3CCCC3=O)cc(C(=O)N[C@@H](Cc3ccccc3)[C@H](O)CNC3CCCCC3)cc12` gave an Inhibition of 98%. `CCOC(=O)c1ccc(NC(=O)Nc2cccc(-c3ccc(-c4nc5cc(C(F)(F)F)ccc5[nH]4)cc3)c2)cc1` gave an Inhibition of 99%. With `Cl.OC(CNCCCCCCNCC(O)c1ccc(Cl)c(Cl)c1)c1ccc(Cl)c(Cl)c1` (stereo not drawn) the Inhibition was 17%. Work on `O=C(Nc1ccc(Cl)cc1)Nc1cccc(-c2cccc(-c3nc4ccccc4[nH]3)c2)c1` yielded an Inhibition of 56%. Work on `CS(=O)(=O)c1cc2c(Nc3ccc(N4CCOCC4)cc3)c(C(N)=O)cnc2cc1Br.Cl` yielded an Inhibition of 89%. With `O=C(NCCc1ccc(Cl)c(Cl)c1)[C@@H]1CCCN1C(=O)c1ccc(O)c(-c2cccc(C(F)(F)F)c2)c1` the Inhibition was 82%. For `CC(=O)c1cccc(NC(=O)NC2CCN(c3ccnc(Nc4ccc(F)cc4)n3)C2)c1` (stereo not drawn), the Inhibition was 94%. Work on `COc1ccccc1NC(=O)c1cc(C(=O)c2cc(Cl)ccc2O)cn(-c2ccccc2OC)c1=O` yielded an Inhibition of 31%.
